A selection: hits, their analogues and other compounds. The true share with any hit is near 5.8%.
TRPV1 agonist = activates the human vanilloid receptor TRPV1 | Q8NER1 | TRPV1-expressing cells, Fluo-8 calcium influx, agonist mode | activation, % at 8.33 µM | 320,000 tested, 0.19% active | AID 540275; in the data active = activation above about 80%; inconclusive = between about 30% and that limit; also: 0% is about no effect
Target sequence (Q8NER1 whole entry, looked up): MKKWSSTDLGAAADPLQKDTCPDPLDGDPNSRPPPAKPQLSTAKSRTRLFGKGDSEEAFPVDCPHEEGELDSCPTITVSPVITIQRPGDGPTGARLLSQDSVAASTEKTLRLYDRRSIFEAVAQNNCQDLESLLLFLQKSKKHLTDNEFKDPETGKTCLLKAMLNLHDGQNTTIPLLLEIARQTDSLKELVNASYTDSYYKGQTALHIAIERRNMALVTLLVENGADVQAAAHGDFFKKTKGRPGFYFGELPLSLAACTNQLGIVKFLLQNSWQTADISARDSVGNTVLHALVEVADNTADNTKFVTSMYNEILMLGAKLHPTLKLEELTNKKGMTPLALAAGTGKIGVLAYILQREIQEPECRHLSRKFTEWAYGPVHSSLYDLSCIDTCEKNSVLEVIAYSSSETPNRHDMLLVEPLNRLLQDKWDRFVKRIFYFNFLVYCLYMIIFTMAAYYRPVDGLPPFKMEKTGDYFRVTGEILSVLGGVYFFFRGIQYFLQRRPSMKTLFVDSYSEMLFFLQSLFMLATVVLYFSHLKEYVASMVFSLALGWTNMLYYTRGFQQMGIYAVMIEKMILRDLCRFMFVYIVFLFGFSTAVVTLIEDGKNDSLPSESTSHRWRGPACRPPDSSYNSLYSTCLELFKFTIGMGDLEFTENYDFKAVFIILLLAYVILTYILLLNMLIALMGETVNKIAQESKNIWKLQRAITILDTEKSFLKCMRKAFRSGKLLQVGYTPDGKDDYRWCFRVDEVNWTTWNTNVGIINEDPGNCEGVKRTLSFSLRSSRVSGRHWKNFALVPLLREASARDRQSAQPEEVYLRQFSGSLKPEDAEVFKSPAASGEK
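Fluo-8 calcium influx in TRPV1-expressing cells, kinetic read (ex 480/em 520 nm). Compound added and read 3 min for agonist activity, followed by capsaicin at EC20 final and 2 min further read for enhancement.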
uPA generation = cell surface uPA generation inhibition | AID 540303 | cell surface uPA generation assay, qHTS | Potency, µM (top dose mostly 38.3 µM), inactives show top-dose activity change, negative = inhibition, hits mostly inhibitors | 330,000 tested, 0.31% active; active = well fitted inhibition curve with a large enough effect; inconclusive = small, poorly fitted or top-dose-only effect; inactive = no such curve, though single readings can be large or run the other way; tested in mouse RAW 264.7 cells; also: potency is read from the fitted curve at half-maximal effect; % is scaled to controls: 0 for no effect and ±100 for the full control effect; nearly all actives have a fitted effect of over 55% in size
TRPV1 potentiator = enhances activation of the human vanilloid receptor TRPV1; Q8NER1; TRPV1-expressing cells, Fluo-8 calcium influx, capsaicin EC20 potentiation; potentiation, % at 8.33 µM; 320,000 tested, 0.02% active; AID 540277; in the data active = potentiation above about 80%; inconclusive = between about 30% and that limit; also: 0% is about no effect
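Fluo-8 calcium influx in TRPV1-expressing cells, kinetic read (ex 480/em 520 nm). Compound added and read 3 min for agonist activity, followed by capsaicin at EC20 final and 2 min further read for enhancement.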
VP16 counter = inhibits Gal4-VP16 luciferase reporter, ROR gamma counter-screen. Drosophila S2 Gal4-VP16 UAS-luciferase, luminescence, 20 h. 310,000 tested, 3.5% active. Potency, µM (titrated, usually from 53.6 µM), for inactives: at the highest dose activity, negative = inhibition, actives largely listed as inhibitors;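 also: Gal4-VP16 expression switched on by copper sulfate through the metallothionein promoter; potency is read from the fitted curve at half-maximal effect; % is scaled to controls: 0 for no effect and ±100 for the full control effect; nearly all actives have a fitted effect of over 50% in size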
RORgamma inh = inhibitors of mouse ROR gamma transcriptional activity; Drosophila S2 Gal4-RORgamma UAS-luciferase reporter, 20 h; Potency, µM (doses to about 53.6 µM), for the others: at the highest dose activity change, negative = inhibition, hits mostly inhibitors; 310,000 tested, 5.4% active; also: potency is read from the fitted curve at half-maximal effect; % is scaled to controls: 0 for no effect and ±100 for the full control effect; nearly all actives have a fitted effect of over 60% in size
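A Gal4/UAS one-hybrid system in insect cells: metallothionein-promoter Gal4–ROR gamma fusion plus Photinus luciferase reporter. Copper sulfate 700 uM final, 20 hr ambient incubation, luminescent detection after 10 min with reagent.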
Starred values were filed as active, the others as inactive; ? = inconclusive; . = not tested or not shown; [ ] = remark or other dose. Unless noted, calls follow the shape of the dose curve; as a rule, active = well fitted curve in the direction sought with a large enough effect; inconclusive = small, poorly fitted or top-dose-only effect, or another doubt; inactive = no such curve, though single readings can be large; an effect the other way counts as inactive or inconclusive.

SMILES	TRPV1 agonist	uPA generation	TRPV1 potentiator	VP16 counter	RORgamma inh
COc1ccc(NC(=O)C/C(C)=N/NC(=O)c2ccncc2)c([N+](=O)[O-])c1	?	5%	-26	-21%	13µM*
CC1(C)C2CC=C(/C=N/n3cnnc3)C1C2 (stereo unspecified)	1	3%	13	-4%	-5%
CCCn1c(NC(=O)c2ccco2)nc2ccccc21	-4	-8%	3	-10%	-3%
Cc1cc(C)n2nc(C(=O)N/N=C/C=C/c3ccccc3)nc2n1	-4	13%	8	4%	2%
CCOc1ccc(-c2csc(NC(=O)CSCC(=O)O)n2)c2ccccc12	-7	4%	-22	1%	5%
O=C1CCCc2ccccc2N1Cc1c(Cl)cccc1Cl	.	0%	.	?	1.8µM*
Fc1ccccc1-c1nc(NCc2ccccc2)c2ccccc2n1	3	16%	7	-5%	2%
CCCCNC(=S)NCc1ccc2[nH]c3c(c2c1)CCCC3	16	4%	?	10µM*	5µM*
CCOC(=O)c1ccc(NC(=O)C(=O)NCC2(c3ccc(OC)cc3)CCOCC2)cc1	0	-14%	0	?	?
COCCCN(C(=S)Nc1c(C)cc(C)cc1C)C(C)c1ccccn1 (stereo unspecified)	3	5%	3	?	14µM*
CC(C)COCC(O)CCC(=O)NNC(=S)Nc1ccccc1 (stereo unspecified)	1	-1%	11	1µM*	-35%[10 µM]
COCCN(CCOC)S(=O)(=O)c1ccc(C(=O)Nc2nnc(C3CC3)o2)cc1	-3	-5%	?	3.5µM*	4.5µM*
O=c1c2oc3ccccc3c2[nH]c(=S)n1-c1ccc(F)cc1	1	-4%	26	?	4µM*
Cc1cc(C)c2[nH]c(C(=O)Nc3ccc4c(c3)OCO4)cc2c1	?	-14%	-8	-25%	0.4µM*
CC1(C)Cc2nc3oc4c(=O)n(CC(=O)Nc5ccccc5)cnc4c3cc2CO1	2	4%	-8	3%	30%
Cc1ccc(C2NC(=S)NC3=C2C(=O)CCC3)cc1 (stereo unspecified)	-2	5%	16	10%	-7%
CC(C)COc1ccc(CNC(=S)N/N=C/c2ccc([N+](=O)[O-])cc2)cc1	-1	5%	-2	4.5µM*	1.4µM*
O=C(O)[C@@H]1CCCNC1	.	.	.	-2%[17 µM]	-3%[16.9 µM]
CC(=O)c1ccc(NC(=S)NC(=O)Cc2ccc(Cl)cc2)cc1	15	6%	-17	-9%	?
O=[N+]([O-])c1cccc(-c2ccc(/C=N/n3c(-c4ccccc4)n[nH]c3=S)o2)c1	-4	8%	2	10µM*	-27%
Cc1ccc(-c2c(C(=O)N/N=C/c3sccc3C)nnn2-c2nonc2N)cc1	1	?	-18	5.6µM*	4.5µM*
COc1cccc(C(=O)Cn2c(NCCO)nc3ccccc32)c1	2	1%	-13	-11%	43%
CCc1cccc2c(C(=O)CCl)c[nH]c12	1	-11%	-2	14µM*	?
CCS(=O)(=O)c1ccc(OC)c(N=Nc2ccc(O)c3ncccc23)c1	-6	-3%	-6	?	1µM*
Cc1ccc(C(=O)N/C(=C\c2ccc(-c3ccccc3[N+](=O)[O-])o2)C(=O)NCCN(C)C)cc1	-3	-6%	-15	10µM*	7.1µM*
SMILES	TRPV1 agonist	uPA generation	TRPV1 potentiator	VP16 counter	RORgamma inh
Cc1c(C(=O)NN)sc(-c2ccccc2)c1C#N	2	-2%	9	?	10µM*
Clc1ccc(-c2cnc3n2CCC3)cc1	?	.	-7	-6%	18µM*
CO[C@H]1COC(=O)C/C=C\[C@H](C)[C@@H](OC)COC(=O)[C@H](Cc2ccccc2)NC(=O)C/C=C\[C@@H]1C	.	.	.	0%[10 µM]	-9%[10 µM]
O=c1c(-c2cc(F)cc(F)c2)nc2cncnc2n1Cc1ccc(F)cc1	.	.	.	2%	-2%
COC(=O)c1cc2ccccc2c([N+](=O)[O-])c1O	.	1%	.	.	.
CCCN(CCC)S(=O)(=O)c1ccc(C(=O)O)cc1	-1	-7%	10	-22%	-25%
Cc1cccnc1NC(=S)Nc1ccc(Cl)c(Cl)c1	1	2%	0	?	?
COc1cccc2c1C(=O)c1c(O)c3c(c(O)c1C2=O)C[C@@](O)(C(=O)CO)C[C@@H]3O[C@@H]1C[C@H](N)[C@H](O)[C@H](C)O1	.	.	.	7.9µM*	11µM*
